PRMT1 FP inh – blocks human protein arginine methyltransferase 1 | inhibition, % at 2.79 µM | 370,000 compounds, 1.3% hits | recombinant PRMT1, activity-based probe fluorescence polarization | Q99873;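 active = inhibition above about 21% made by adding two undisclosed values, limit read from the data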
ABHD5 PLIN5 PPI – inhibitors of human ABHD5-perilipin-5 interaction. 360,000 compounds, 0.78% hits. inhibition, % at 4 µM. Split G. princeps luciferase complementation, luminescence, 4 h. Q00G26+Q8WTS1;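 active = inhibition above the mean inhibition across every tested compound plus 3 SD, cut at about 22% in these data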
TLR9-MyD88 block – TLR9-MyD88 interaction inhibition. Q9NR96+Q99836. CHO BLA complementation TLR9-MyD88, CCF4 FRET ratio. inhibition, % at 4.98 µM. 340,000 compounds, 0.21% hits. AID 504734;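 active = inhibition above the mean over all tested compounds plus 3 SD, cut at about 21% in these data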
TLR4-MyD88 BLA – TLR4-MyD88 interaction inhibition in cells; HeLa CL3-4 TLR4/MyD88 BLA complementation, FRET ratio; O00206+Q99836; 200,000 compounds, 0.18% hits; AID 861; inhibition, % at 8.4 µM; in the data active = inhibition above about 25%
Target sequence (O00206 whole entry, looked up): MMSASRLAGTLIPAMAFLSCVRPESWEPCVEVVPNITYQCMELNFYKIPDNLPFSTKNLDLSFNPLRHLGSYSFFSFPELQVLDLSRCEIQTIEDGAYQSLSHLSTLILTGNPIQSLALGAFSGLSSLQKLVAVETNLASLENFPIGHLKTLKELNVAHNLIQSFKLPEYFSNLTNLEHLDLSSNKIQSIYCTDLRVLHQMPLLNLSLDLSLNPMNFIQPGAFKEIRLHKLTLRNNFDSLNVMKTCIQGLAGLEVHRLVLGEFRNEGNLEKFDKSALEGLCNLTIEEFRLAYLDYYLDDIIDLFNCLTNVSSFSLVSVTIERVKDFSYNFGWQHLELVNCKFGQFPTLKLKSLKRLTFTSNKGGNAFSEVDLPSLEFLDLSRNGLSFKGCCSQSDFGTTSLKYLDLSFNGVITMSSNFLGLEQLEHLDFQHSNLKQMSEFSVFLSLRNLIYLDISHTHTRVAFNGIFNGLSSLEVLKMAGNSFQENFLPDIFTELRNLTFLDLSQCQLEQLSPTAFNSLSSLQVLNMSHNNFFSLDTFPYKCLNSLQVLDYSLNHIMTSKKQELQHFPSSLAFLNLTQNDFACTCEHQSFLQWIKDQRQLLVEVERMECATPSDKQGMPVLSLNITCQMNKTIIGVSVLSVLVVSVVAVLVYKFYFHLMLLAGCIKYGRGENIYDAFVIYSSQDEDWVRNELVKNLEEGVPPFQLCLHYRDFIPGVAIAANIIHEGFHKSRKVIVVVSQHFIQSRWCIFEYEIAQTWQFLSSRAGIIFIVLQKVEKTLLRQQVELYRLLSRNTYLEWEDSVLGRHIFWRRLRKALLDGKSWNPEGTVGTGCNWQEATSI
Target sequence (Q99836 whole entry, looked up): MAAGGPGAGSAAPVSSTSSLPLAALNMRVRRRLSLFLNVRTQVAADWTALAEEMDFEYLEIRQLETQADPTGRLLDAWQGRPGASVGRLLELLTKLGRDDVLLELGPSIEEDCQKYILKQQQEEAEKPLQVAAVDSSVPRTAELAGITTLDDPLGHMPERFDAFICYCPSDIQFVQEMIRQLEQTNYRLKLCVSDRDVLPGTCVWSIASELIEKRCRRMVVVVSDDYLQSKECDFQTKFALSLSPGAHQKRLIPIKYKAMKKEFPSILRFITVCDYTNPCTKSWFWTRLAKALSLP
NOD2 RIPK2 PPI – NOD2-RIPK2 protein interaction inhibition. O43353. CHO BLA complementation NOD2-RIPK2, CCF4 ratio. inhibition, % at 4.98 µM. 360,000 compounds, 0.38% hits; in the data active = inhibition above about 21%
rCAG RNA binder – r(CAG) repeat RNA binding; inhibition, % at 3 µM; AID 651821; 370,000 compounds, 1.3% hits; TO-PRO-1 dye displacement fluorescence;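 active = inhibition above the plate cutoff, the mean of all test compounds on that plate plus 3 SD, cut at about 35% in these data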;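 also: higher means more dye released from RNA so lower well fluorescence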
ABHD5-PLIN5 conf – confirmation of human ABHD5-PLIN5 interaction inhibitors | biochemical ABHD5-PLIN5 interaction, luminescence | shares compounds with ABHD5 PLIN5 PPI | AID 651612 | 2,200 compounds, 67% hits | inhibition, % at 4 µM; in the data active = inhibition above about 23%
HNF4 counter – counter-screen for ABHD5-PLIN5 inhibitors: HNF4 split-luciferase. HNF4 dimerization, luminescence, biochemical. shares compounds with ABHD5 PLIN5 PPI. 2,200 compounds, 77% hits. inhibition, % at 4 µM;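 active = mean inhibition across replicate wells exceeding the computed hit threshold, cut at about 13% in these data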;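 also: light from luciferase halves that rejoin when HNF4 fusion proteins dimerize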
A number is an active result; n = inactive; x = not tested or not shown. Hits are enriched below; roughly 3.3% of the tested compounds scored in any of these assays.

SMILES	PRMT1 FP inh	ABHD5 PLIN5 PPI	TLR9-MyD88 block	TLR4-MyD88 BLA	NOD2 RIPK2 PPI	rCAG RNA binder	ABHD5-PLIN5 conf	HNF4 counter
CCOc1ccc(NS(=O)(=O)c2ccc(NC(=O)[C@@H]3CCCC[C@@H]3C(=O)O)cc2)cc1	n	n	n	n	n	n	x	x
O=C(/C=C/c1ccccc1)c1ccc2c(c1)OCO2	n	30	n	x	n	n	50	34
COC(=O)c1ccccc1-c1ccc(C(c2c(C)[nH][nH]c2=O)c2c(C)[nH][nH]c2=O)o1	n	n	n	n	n	n	x	x
CC(=O)NC1C(=O)N=C(SCc2ccccc2)NC1=O (configuration not stated)	n	n	n	n	n	n	x	x
C/C=C/C=C/C(=O)[C@@H]1[C@@H]([C@]2(C)OC(=O)C(C)=C2O)[C@H]2/C(=C(O)/C=C/C=C/C)C(=O)[C@]1(C)C(=O)C2(C)O (some centres not stated)	n	35	n	x	n	n	44	25
O=C(/C=C/c1cccc(O)c1)c1cccnc1	n	47	n	n	n	n	70	64
O=C(NNc1cccc(Cl)n1)Nc1ccc(Cl)cc1	n	n	n	n	n	n	x	x
O=C1C(=Cc2ccccc2[N+](=O)[O-])Cc2ccccc21	n	28	n	x	n	n	51	46
CCN(Cc1ccncc1)Cc1ccc(OC)cc1OC	n	26	n	x	n	n	n	n
COc1cccc(OCc2nc(-c3cccc([N+](=O)[O-])c3)no2)c1	n	n	x	n	n	n	x	x
O=C(CSc1nnc(-c2cccnc2)n1-c1ccc(Cl)cc1)Nc1ccccc1-c1ccccc1	n	x	x	x	x	n	x	x
O=C(C[n+]1ccc2ccccc2c1)c1ccc2ccc3ccccc3c2c1	n	28	x	x	n	n	n	n
Cc1c(C)c2ccc(OCC(=O)NCCCN3CCCC3=O)cc2oc1=O	n	n	n	x	n	n	x	x
COc1cc(OC)c(NC(=S)NCc2ccc(F)cc2)cc1Cl	n	n	n	n	n	n	x	x
COc1cc(/C=C/C(=O)c2ccc3c(c2)OCCO3)cc(Br)c1OCC(=O)N(C)C	n	40	n	x	n	n	74	73
COCCCNC(=O)C[C@H]1C[C@H](C(=O)N2CCCCC2)[C@@]2(CCc3ccccc3)c3[nH]c4cc(-c5ccco5)ccc4c3CCN2C1=O	n	28	n	x	n	n	n	26
CCCCc1nc2sc3c(=O)n(N)cnc3c2c2c1CCC2	n	n	n	n	n	n	x	x
Cc1occc1C(=O)NCc1cccs1	n	n	n	n	n	n	x	x
O=C(CSc1nc2ccccc2c(=O)[nH]1)c1ccc(O)cc1O	n	n	n	n	n	n	x	x
CN(C(=O)c1cc(-c2ccc3c(c2)OCO3)on1)c1ccccc1	n	n	n	x	n	n	x	x
CC(=O)Nc1ccc(-c2ccnc3c2CC(C)(C(=O)NCc2ccc(N(C)C)cc2)O3)cc1 (configuration not stated)	n	n	x	x	n	n	x	x
O=C1Nc2ccc(Br)cc2/C1=C/C(=O)c1ccccc1	n	85.3	n	x	n	n	87.6	80.3
COC(=O)C1=C(C(=O)OC)[C@@H]2N(C)c3ccccc3[C@@]23C[C@@H](C(=O)OC)N(C(=O)c2cc(C)oc2C)C3=N1	x	n	n	x	n	x	x	x
COc1ccc(-c2sc3ccccc3c2-c2ccc(OCCN(C)C)cc2)cc1	n	40	n	x	n	n	n	n
CSC1=NC(C)(C)C=C(/C=C/c2ccc(Cl)cc2)N1	n	24	n	n	n	n	45	43
SMILES	PRMT1 FP inh	ABHD5 PLIN5 PPI	TLR9-MyD88 block	TLR4-MyD88 BLA	NOD2 RIPK2 PPI	rCAG RNA binder	ABHD5-PLIN5 conf	HNF4 counter
COc1ccc(N2C(=O)C(CC(=O)Nc3ccc(Cl)cc3)N(NC(=O)c3cccc(F)c3)C2=S)cc1 (configuration not stated)	n	n	n	x	n	n	x	x
Cc1ccc(O)c(C=Nc2cc(C)ccc2O)c1	x	n	n	n	n	x	x	x
CCC(C(=O)NC1CCCC1)n1c(-c2cc3ccccc3[nH]2)nc2ccccc21 (configuration not stated)	n	n	x	x	n	n	x	x
CC1=CC2C(C(O)CC3(C)C2CC(C)C32OCOC23COCO3)C2(C)C/C(=C\O)C(=O)C=C12 (configuration not stated)	n	32	n	x	n	n	42	n
O=C(/C=C/c1cccc(Br)c1)c1ccc2c(c1)OCO2	n	33	n	x	n	n	74	63
CCOC(=O)N1C/C(=C\c2ccccc2)C(=O)/C(=C/c2ccccc2)C1	n	68.6	n	x	n	n	103.0	107.6
O=C1C(=Cc2cccc(F)c2)Cc2ccccc21	n	24	x	x	n	n	28	23
COc1ccc(C(=O)N2C=Cc3ccccc3C2C#N)cc1 (configuration not stated)	n	n	n	x	n	n	x	x
Oc1ccccc1C1CC(c2cccs2)=NC(c2cccc(Br)c2)N1 (configuration not stated)	n	45	n	n	n	n	23	49
O=C1/C(=C/C=C/c2ccccc2)Oc2c1ccc(O)c2CN1CCN(CCO)CC1	21	31	n	x	n	n	n	18
COc1cc(NC(=O)C/C(C)=N/NC(=O)c2cccs2)c(OC)cc1Cl	n	36	n	n	n	n	n	16
COc1cc(/C=C/C(=O)c2c(O)ccc3c(C)cc(=O)oc23)ccc1O	n	50.9	n	n	n	n	61.3	63.5
COc1cc(CNc2ccc3c(c2)CCC3)cc(OC)c1O	n	39	n	n	n	n	57	89
COc1ccccc1NC(=O)CSc1nc(O)cc(=O)n1C	n	n	n	n	n	n	x	x
CCC1(C)N=C(c2ccc3c(c2)OCO3)CC(c2ccccc2O)N1 (configuration not stated)	n	50	n	n	n	n	91	65
Cc1cc2nc(-c3cccc(Br)c3)c(Cc3ccccc3)n2c(C)c1Br	n	28	x	x	n	n	32	17
C=CCOc1ccc(/C=C2\SC(=S)N(N3CCOCC3)C2=O)cc1	n	n	n	x	n	n	x	x
CC(C)CCN1C(=O)c2ccccc2C1c1nnnn1C(C)C (configuration not stated)	n	n	x	x	n	n	x	x
COC1=CC(=O)C(OC)=C(OC)C1=O	n	26	n	x	n	n	52	73
CC(=O)OCC1=C(C(=O)OC(C)(C)C)N2C(=O)[C@@H](NC(=O)Cc3ccccc3)[C@H]2SC1	n	n	n	x	n	n	x	x
CC(NC(=O)/C=C/c1ccco1)c1nc2ccccc2n1Cc1cccc(Cl)c1 (configuration not stated)	n	25.7	n	n	n	n	36.9	58.3

Screening results deposited in PubChem BioAssay by The Scripps Research Institute Molecular Screening Center.
